Laboratory results from PubChem BioAssay (NCATS).
Inconclusive results are not listed. Calls of active or inactive are those of the source. Calls come from the whole dose curve; as a rule, active = well fitted inhibition curve with a large enough effect; inconclusive = small, poorly fitted or top-dose-only effect; inactive = flat fitted curve, though single readings scatter.

How the values were obtained:
Test in all cases: qHTS profiling for inhibitors of Plasmodium falciparum proliferation (AID 504749); note: nearly all actives have a fitted effect of over 60% in size
Details in all cases: P. falciparum in erythrocytes, SYBR Green DNA, 72 h; series mostly up to 28.7 µM
[1] = test system: CP262
Procedure, shortened: (§1)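 SYBR Green fluorescence (ex 485 nm, em 535 nm) reports parasite DNA after 72 h compound exposure of infected red cells at 0.3% parasitemia, 2.5% hematocrit; signal normalized to 0.29 uM artemisinin and vehicle wells.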

[2] = test system: CP286
Procedure, shortened: as §1

[3] = test system: CP265
Procedure, shortened: as §1

[4] = test system: CP266
Procedure, shortened: as §1

[5] = test system: CP268
Procedure, shortened: as §1

[6] = test system: CP269
Procedure, shortened: as §1

[7] = test system: CP291
Procedure, shortened: as §1

[8] = test system: CP297
Procedure, shortened: as §1

[9] = test system: CP305
Procedure, shortened: as §1

[10] = test system: CP315
Procedure, shortened: as §1
Potency is the fitted concentration of half-maximal effect.

| SMILES | Potency [1] | Potency [2] | Potency [3] | Potency [4] | Potency [5] | Potency [6] | Potency [7] | Potency [8] | Potency [9] | Potency [10] |
| --- | --- | --- | --- | --- | --- | --- | --- | --- | --- | --- |
| Nc1ccc2cc3ccc(N)cc3nc2c1 | inactive | 3.55 µM (active) | – | – | – | – | – | – | – | – |
| CCCCCCCCCCCCCCCC[N+](C)(C)Cc1ccccc1 | 4.78 µM (active) | 2.82 µM (active) | 3.98 µM (active) | 9.53 µM (active) | 12 µM (active) | 7.57 µM (active) | 15.1 µM (active) | 13.5 µM (active) | – | – |
| Nc1c2ccccc2nc2ccccc12 | inactive | 5.01 µM (active) | – | 13.5 µM (active) | 13.5 µM (active) | 13.5 µM (active) | – | – | – | – |
| CC(NCCC(c1ccccc1)c1ccccc1)c1ccccc1 (centres undefined) | inactive | 3.98 µM (active) | – | – | 13.5 µM (active) | 16.9 µM (active) | 13.5 µM (active) | – | 13.5 µM (active) | – |
| O=S(=O)(O)c1ccc2nc(-c3ccccc3)[nH]c2c1 | inactive | inactive | inactive | inactive | inactive | inactive | inactive | inactive | inactive | inactive |
| O=[N+]([O-])c1ccc(O)c2ncccc12 | 12 µM (active) | – | – | – | – | – | – | – | – | – |
| CCCCCCCCCCCCCC[N+](C)(C)C | 4.78 µM (active) | 2.51 µM (active) | 8.91 µM (active) | 10.7 µM (active) | 8.49 µM (active) | 5.36 µM (active) | 4.78 µM (active) | 10.7 µM (active) | 5.36 µM (active) | 5.36 µM (active) |
| CCCCCCCCCCCCCCCC[n+]1ccccc1 | 3.38 µM (active) | 2.51 µM (active) | 8.91 µM (active) | 13.5 µM (active) | 9.53 µM (active) | 5.36 µM (active) | 6.01 µM (active) | 5.36 µM (active) | 6.75 µM (active) | – |
| Nc1ncnc2nc[nH]c12 | inactive | inactive | inactive | inactive | inactive | inactive | inactive | inactive | inactive | inactive |
| CN1CCC(Nc2ncc3ncnc(Nc4ccc(F)c(Cl)c4)c3n2)CC1 | inactive | 11.2 µM (active) | – | – | – | – | 15.1 µM (active) | – | – | inactive |
| O=C(Nc1ccc(Cl)cc1)Nc1ccc(Cl)c(Cl)c1 | 5.36 µM (active) | 2.24 µM (active) | 3.55 µM (active) | 8.49 µM (active) | 4.26 µM (active) | 6.01 µM (active) | 4.78 µM (active) | 7.57 µM (active) | 4.78 µM (active) | inactive |
| CN1CCCN(C(c2ccccc2)c2ccc(Cl)cc2)CC1 (centres undefined) | inactive | 11.2 µM (active) | 5.01 µM (active) | – | – | – | – | – | – | inactive |
